The panel holds about 83,000 compounds, 20% with a hit somewhere; the sample as a whole holds those more often.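 Interpretation: 100, growth as untreated; towards 0, rising growth inhibition; 0, no net growth; 0 to -100, cell death. Compounds scoring below 10 were considered active.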 A number with no mark means an inactive call. Activity calls are given as the source filed them.
The compounds below were run on HCT-15 colon (assay: NCI-60 one-dose screen, 48 h (100 = growth as untreated, 0 = no growth, -100 = all killed)). Settings: 10 µM unless noted.

SMILES | growth
CC(C)(C)c1[nH]nc2c1C(c1cc3ccccc3[nH]c1=O)Nc1cc(C(=O)OCc3ccccc3)ccc1N2 (stereo not drawn) | 55.3%
COc1ccc2nc(-c3c(-c4ccccc4)nc4ncccn34)[nH]c2c1 | 96.5%
O=C1NC(=Nc2ccc(S(=O)(=O)Nc3nccs3)cc2)S/C1=C\c1coc2ccccc2c1=O | 104%
CC(C)=CCC[C@](C)(O)[C@H]1CC[C@]2(C)[C@@H]1CC[C@@H]1[C@@]3(C)C/C(=C/c4ccc(Br)cc4)C(=O)C(C)(C)[C@@H]3CC[C@]12C | 85.4%
O=c1c2sc3ncc(Br)cc3c2ncn1-c1cccc(Cl)c1 | 88.5%
O=Cc1nc2ccccc2[nH]1 | 108%
CCc1ccc(-c2ccc(Nc3ccccc3)nn2)cc1S(N)(=O)=O | 65.3%
COc1ccc(-c2nc3ccccn3c2-c2nc3ccc(Cl)cc3[nH]2)cc1 | 89.1%
Cn1cc(-c2nc(-c3c[nH]c4ncccc34)cs2)c2ccccc21 | 64.3%
COc1ccc2c(c1)C/C(=C\c1cc(-c3ccc4c(c3)OCO4)n[nH]1)C2=O | 90.3%
Nc1ccc(Br)cn1 | 102%
Cc1nn(-c2ccc(Br)cc2)c2nc3[nH]c(=O)[nH]c(=O)c3nc12 | 104%
Cn1cc(-c2csc(-c3cn(C(=O)OC(C)(C)C)c4ccccc34)n2)c2cccnc21 | 52.4%
CC(C)(C)c1ccc(OCCCCCCCN2CCNCC2)cc1 | -22.1% (active)
Nc1ccc(Cl)cn1 | 98.6%
Cc1ccc(-c2nc([P+](c3ccccc3)(c3ccccc3)c3ccccc3)c(N3CCOCC3)o2)cc1 | 54.1%
c1ccc2[nH]c(-c3cc(-c4ccc5c(c4)OCO5)n[nH]3)nc2c1 | 56.7%
Nc1c(C(=O)Nc2cccc(Br)c2)sc2nc3c(cc12)C(=O)CCC3 | 33%
COc1cccc(NC(=O)c2sc3nc4c(cc3c2N)C(=O)CCC4)c1 | 15.7%

SMILES | growth
C=C(C)[C@@H]1CC[C@]2(C)[C@H](CC=C3[C@@H]4CC(C)(C)CC[C@]4(C=O)CC[C@]32C)[C@@]1(C)CCCN | 42.1%
CC(C)(C)c1cc(-n2c(-c3ccc(Cl)cc3)nc3cc(C(=O)Nc4ccc(Cl)cc4)ccc32)n[nH]1 | 39.2%
O=c1c(CNc2ccc(S(=O)(=O)Nc3nccs3)cc2)coc2ccccc12 | 99.9%
COc1cc(-c2cc(-c3nc4ccc(F)cc4[nH]3)[nH]n2)cc(OC)c1OC | 24.1%
O=C1C(Cl)=C(Nc2ccc(S(=O)(=O)c3ccc(NC4=C(Cl)C(=O)c5ccccc5C4=O)cc3)cc2)C(=O)c2ccccc21 | 0.496% (active)
Fc1ccc2nc(-c3cc(-c4ccc5c(c4)OCO5)n[nH]3)[nH]c2c1 | 57.5%
O=c1c(CNc2ccc(S(=O)(=O)Nc3ncccn3)cc2)coc2ccccc12 | 84.5%
COc1ccc(-c2cc(/C=C/C(=O)c3ccc(N)cc3)[nH]n2)cc1 | 17%
COC(=O)[C@]12CC[C@@H](C(=O)/C=C/c3cccnc3)[C@@H]1[C@H]1CC[C@@H]3[C@@]4(C)C/C(=C/c5cccnc5)C(=O)C(C)(C)[C@@H]4CC[C@@]3(C)[C@]1(C)CC2 | -46.2% (active)
NC1(N)C=CC2=C(C=C1)C1(N)C3=C(C=CC(N)(N)C=C3)N2C2(N)C3=C(C=CC(N)(N)C=C3)N1C1=C2C=CC(N)(N)C=C1 | 94.7%
CCCCC(=O)OC1CCCCC1C (stereo not drawn) | 108%
COc1ccc(/C=C/C(=O)NCCO)cc1 | 98%
COc1ccc2c(c1)C/C(=C\c1cc(-c3cc(OC)c(OC)c(OC)c3)n[nH]1)C2=O | 91.1%
COc1ccc(NC(=O)c2ccc3c(c2)nc(-c2cc4ccccc4[nH]c2=O)n3-c2cc(C(C)(C)C)[nH]n2)cc1 | 95.5%
COc1ccc2nc(-c3cc(-c4cc(OC)c(OC)c(OC)c4)n[nH]3)[nH]c2c1 | 15.1%
Nc1nc2c(c(=O)[nH]1)C(c1ccc3c(c1)OCO3)C=C(C(=O)O)N2 (stereo not drawn) | 111%
COc1ccc(-c2cc(/C=C/C(=O)c3ccc(OC)c(OC)c3)[nH]n2)cc1 | 12.5%
COc1cc2c(cc1OC)C(=O)/C(=C/c1cc(-c3ccc4c(c3)OCO4)n[nH]1)C2 | -39.9% (active)
COc1cc(-c2cc(-c3nc4ccccc4[nH]3)[nH]n2)cc(OC)c1OC | 48.8%
